# Results from PubChem BioAssay.
# Target: Follistatin (Homo sapiens) (UniProt P19883)
# Assay: follistatin binders on small-molecule microarrays, primary screen, biochemical, small-molecule microarray, 635/667 nm fluorescence (AID 1132)
# Conditions: FST binding, 635 nm fluorescence, higher = more signal
# Sequence of Follistatin (Homo sapiens) (P19883 whole entry, looked up): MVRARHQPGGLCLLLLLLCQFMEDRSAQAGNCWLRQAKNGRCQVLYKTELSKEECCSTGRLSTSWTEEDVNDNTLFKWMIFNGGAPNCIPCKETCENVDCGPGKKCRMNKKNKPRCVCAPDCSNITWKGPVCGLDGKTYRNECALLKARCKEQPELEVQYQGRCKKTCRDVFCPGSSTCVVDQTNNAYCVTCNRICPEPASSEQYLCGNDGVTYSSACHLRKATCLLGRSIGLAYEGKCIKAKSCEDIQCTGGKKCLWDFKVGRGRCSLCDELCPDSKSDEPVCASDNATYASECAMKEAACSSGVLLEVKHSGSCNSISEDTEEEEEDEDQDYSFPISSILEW
row,SMILES,composite z-score
1,COC(=O)[C@@]1(Cc2ccc(F)cc2)[C@H]2c3cc(C(=O)N(C)C)n(CCN4CCOCC4)c3C[C@H]2CN1C(=O)c1ccccc1,-0.0389
2,CCCC[C@@H]1C[C@H]1[C@@H](NC(=O)c1ccc(C(F)(F)F)cc1)c1ccc(C(=O)OC)cc1,1.25
3,COC(=O)[C@@]1(Cc2ccccc2)[C@@H]2[C@@H](CC(=O)[C@H]2CC(=O)C(=O)N(C)C)CN1C(=O)c1ccccc1,-0.155
4,COC(=O)[C@@]1(Cc2ccc(OC)cc2)[C@H]2c3cc(C(=O)N4CCCC4)n(CCc4ccc(OC)c(Br)c4)c3C[C@H]2CN1C(=O)c1ccccc1,-0.533
5,O=C1NC(=O)C2C1C=CC(C(O)c1cccc(O)c1)N2Nc1ccc(Cl)cc1Cl (stereo unspecified),-0.127
6,C=C(COC)C(=O)CC[C@@H](OC(C)=O)c1ccc(OCCO)cc1,1.25

# Target: Fibroblast growth factor 2 (Homo sapiens) (UniProt P09038)
# Assay: FGF2 binders on small-molecule microarrays, primary screen, biochemical, small-molecule microarray, 635/667 nm fluorescence (AID 1133)
# Conditions: small-molecule microarray binding, FGF2, fluorescence 635/667; higher = more signal
# Sequence of Fibroblast growth factor 2 (Homo sapiens) (P09038 whole entry, looked up): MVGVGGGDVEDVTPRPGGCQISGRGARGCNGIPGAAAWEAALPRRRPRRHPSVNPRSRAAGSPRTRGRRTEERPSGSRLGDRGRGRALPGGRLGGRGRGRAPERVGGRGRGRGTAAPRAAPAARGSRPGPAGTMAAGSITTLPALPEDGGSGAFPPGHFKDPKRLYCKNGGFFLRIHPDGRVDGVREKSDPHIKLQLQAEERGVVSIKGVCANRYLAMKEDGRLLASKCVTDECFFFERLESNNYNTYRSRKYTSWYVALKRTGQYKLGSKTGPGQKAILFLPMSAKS
row,SMILES,composite z-score
1,CCCCN1CC=CC23O[C@@H]4C=CCOC(=O)[C@@H]4[C@H]2C(=O)N(CCO)[C@@H]3C1=O (stereo partly specified),-1.39
2,C=CC[C@@]12N=C(c3ccc(OCCCO)cc3)O[C@@H]1c1ccccc1N(Cc1ccccc1)C2=O,1.44
3,COCCOC(=O)N1C(=O)[C@@]2(c3cc(C#CCC(C(=O)OC)C(=O)OC)ccc31)[C@H](C(N)=O)[C@H]1C(=O)O[C@H](c3ccccc3)[C@H](c3ccccc3)N1[C@@H]2c1ccc(OCCO)cc1,1.1
4,CCOC(=O)C1=C(C(=O)OCC)N(S(=O)(=O)CC[Si](C)(C)C)[C@H](c2ccccc2)CC1,-0.0502
5,COC(=O)C1=CC(CCCO)=CC(c2ccc(CN3CCCC3)cc2)N(Cc2sc3ccccc3c2Cl)C=C1C(=O)OC (stereo unspecified),0.709
6,C=CCNC(=O)[C@@H]1[C@H]2C(=O)O[C@H](c3ccccc3)[C@H](c3ccccc3)N2[C@H](c2ccc(O)cc2)[C@@]12C(=O)Nc1ccc(C#CC3(O)CCCCCC3)cc12,0.749
7,NC(=O)NCC#Cc1ccc2c(c1)[C@]1(C(=O)N2)[C@H](C(=O)Nc2nc3ccccc3s2)[C@H]2C(=O)O[C@H](c3ccccc3)[C@H](c3ccccc3)N2[C@@H]1c1ccc(OCCO)cc1,0.746
8,COCCOC(=O)N1C(=O)[C@@]2(c3cc(C#CC4(O)CCCCCC4)ccc31)[C@H](c1ccccc1OCCO)N1[C@H](c3ccccc3)[C@H](c3ccccc3)OC(=O)[C@H]1[C@@H]2C(=O)N1CCCCCCC1,1.09
9,COCCOC(=O)N1C(=O)[C@@]2(c3cc(C#CCCO)ccc31)[C@H](C(=O)N1CCc3cc(OC)c(OC)cc3C1)[C@H]1C(=O)O[C@H](c3ccccc3)[C@H](c3ccccc3)N1[C@@H]2c1ccccc1OCCO,1.3
10,[N-]=[N+]=NCc1ccccc1[C@H]1OC(c2ccc(OCCCO)cc2)=N[C@@]1(Cc1ccccc1)C(=O)N1CCOCC1,1.48
11,C=CCOC(=O)[C@H]1[C@@H]2C(=O)O[C@@H](c3ccccc3)[C@@H](c3ccccc3)N2[C@@H](c2ccc(OCCOC(=O)[C@@H]3C[C@@H]4C(=O)N[C@@H](CC(C)C)C(=O)N4[C@@H]3c3ccc(O)cc3)cc2)[C@]12C(=O)Nc1ccc(I)cc12,1.89
12,COCCOC(=O)N1C(=O)[C@@]2(c3cc(C#CCC(C(=O)OC)C(=O)OC)ccc31)[C@H](C(=O)N1CCc3cc(OC)c(OC)cc3C1)[C@H]1C(=O)O[C@H](c3ccccc3)[C@H](c3ccccc3)N1[C@@H]2c1ccc(O)cc1,1.59
13,O=C1c2ccccc2[C@@]2(Cc3ccccc3N(Cc3ccccc3)C2=O)[C@H](c2ccc(CO)cc2)N1Cc1ccccc1,-1.01
14,CN(C)CCCC[C@@H]1NC(=O)[C@@H]2C[C@H](C(=O)NCCCCCCNC(=O)CS)[C@H](c3cccc(OCCO)c3)N2C1=O,0.541
15,CCCC[C@H]1OB(O)C[C@H]2C1=C(COC)C[C@H]1C(=O)C=CC(=O)[C@H]12,0.32
16,C=C(/C(=C/C[C@@H](OC(C)=O)c1ccccc1OCCO)c1cc(C(=O)OC)ccc1OC)C(C)C,0.212
17,C=C(CCCC)/C(=C/C[C@H](OC(C)=O)c1cccc(OCCO)c1)c1cc(C(=O)OC)ccc1OC,0.261
18,CN(C)CCCC[C@@H]1NC(=O)[C@@H]2C[C@H](C(=O)NCc3ccc(F)cc3)[C@H](c3ccc(O)cc3)N2C1=O,1.91

row,SMILES,composite z-score
1,C=CCNC(=O)[C@@H]1[C@H]2C(=O)O[C@H](c3ccccc3)[C@H](c3ccccc3)N2[C@H](c2ccccc2OCCO)[C@@]12C(=O)N(C(=O)OCCOC)c1ccc(C#CCCO)cc12,1.29
2,C=CCC(OC(C)=O)[C@@H]1[C@@H](N(Cc2cc3ccccc3o2)C(=O)c2ccc(-c3ccccc3)cc2)c2cc(OCCCO)ccc2N1C(=O)c1ccc2ccccc2n1 (stereo partly specified),-0.171
3,COc1ccc(C#Cc2ccc3c(c2)[C@]2(C(=O)N3)[C@H](C(=O)Nc3nc4ccccc4s3)[C@H]3C(=O)O[C@H](c4ccccc4)[C@H](c4ccccc4)N3[C@@H]2c2ccc(OCCO)cc2)cc1,0.83
4,C=CCC(OC(C)=O)[C@@H]1[C@@H](N(Cc2cc3ccccc3o2)C(=O)Cc2ccc(OC)cc2)c2cc(OCCCO)ccc2N1C(=O)Cc1ccc(OC)cc1 (stereo partly specified),0.171
5,COCCOC(=O)N1C(=O)[C@@]2(c3cc(C#CC4(O)CCCCCC4)ccc31)[C@H](C(=O)NC[C@H](O)c1ccccc1)[C@H]1C(=O)O[C@H](c3ccccc3)[C@H](c3ccccc3)N1[C@@H]2c1ccc(O)cc1,0.774
6,Cc1c(NC(=O)/C(C#N)=C/c2ccc(Cl)cc2)c(=O)n(-c2ccccc2)n1C,0.627
7,CCCC=C(CCC)[C@@H](NS(=O)(=O)c1ccc(Cl)cc1)c1ccccc1,-0.919
8,CN(C)CCCNC(=O)[C@@]1(Cc2ccccc2I)c2ccccc2C(=O)N(Cc2ccccc2)[C@H]1c1ccc(CO)cc1,1.58
9,CCOC(=O)C[C@H]1[C@H](OC(=O)c2ccc(-c3ccccc3)cc2)[C@@H](NC(=O)c2ccc3ccccc3c2)c2cc(OCCCO)ccc2N1C(=O)c1ccccc1,0.831
10,C=C(CCCC)C(=O)CC[C@H](OC(=O)c1cccnc1)c1ccc(CO)o1,1.27
11,COc1ccc(C#Cc2ccc3c(c2)[C@]2(C(=O)N3)[C@H](c3ccc(OCCO)cc3)N3[C@H](c4ccccc4)[C@H](c4ccccc4)OC(=O)[C@H]3[C@@H]2C(=O)O)cc1,0.485
12,COC(=O)[C@@]1(Cc2ccc(F)cc2)[C@H]2c3cc(C(=O)N(C)C)n(CCN4CCOCC4)c3C[C@H]2CN1C(=O)c1ccccc1,-0.708
13,CCCC[C@@H]1C[C@H]1[C@@H](NC(=O)c1ccc(C(F)(F)F)cc1)c1ccc(C(=O)OC)cc1,-0.115
14,COC(=O)[C@@]1(Cc2ccccc2)[C@@H]2[C@@H](CC(=O)[C@H]2CC(=O)C(=O)N(C)C)CN1C(=O)c1ccccc1,-0.112
15,COC(=O)[C@@]1(Cc2ccc(OC)cc2)[C@H]2c3cc(C(=O)N4CCCC4)n(CCc4ccc(OC)c(Br)c4)c3C[C@H]2CN1C(=O)c1ccccc1,-0.381
16,O=C1NC(=O)C2C1C=CC(C(O)c1cccc(O)c1)N2Nc1ccc(Cl)cc1Cl (stereo unspecified),0.0853
17,C=C(COC)C(=O)CC[C@@H](OC(C)=O)c1ccc(OCCO)cc1,0.945
